Counter-ions that a name gives are not always drawn.

For this assay, the system named is Ruminococcus gnavus DSM 108212. The assay can be described thus: growth (OD595) fold change vs plate DMSO controls (fold change (ratio)); higher = more growth. To be noted: 20 µM; incubation time: 27 h, anaerobic, 37 °C. The gist of the method:
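To obtain OD, 595 nm absorbance readings were blank-subtracted, corrected for compound background using 20 µM compound solutions in water, and multiplied by a calibration factor of 5. They came from 96-well mGAM cultures grown anaerobically for 27 h at 37 °C and shaken before reading. Growth is the fold change relative to the median of plate DMSO controls. Two biological replicates were averaged, and fold changes above 1.5 were set to NA.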
As to `CCSC(C)CC1CC(=O)C(/C(CC)=N/OC/C=C/Cl)=C(O)C1` (mixture of isomers), the growth is 0.939. On to `O=P1(N(CCCl)CCCl)NCCCO1` (configuration not stated) [Cyclophosphamide], for which the growth turned out to be 1.11. On to `CN1[C@@H]2C[C@@H](OC(=O)[C@H](CO)c3ccccc3)C[C@H]1[C@@H]1O[C@@H]12` [Scopolamine hydrochloride], for which the growth was 1.08. Turning to `COP(=S)(OC)SCN1C(=O)c2ccccc2C1=O`, the growth came to 0.965. For `CC(C)N(C)S(=O)(=O)NC(=O)c1cc(-n2c(=O)cc(C(F)(F)F)n(C)c2=O)c(F)cc1Cl` the value was 1.03. `CN/C(=N/CC1CCOC1)N[N+](=O)[O-]` (configuration not stated): the growth was found to be 1.03. With `CC(=O)O[C@H]1C[C@H](O[C@H]2[C@@H](O)C[C@H](O[C@H]3[C@@H](O)C[C@H](O[C@H]4CC[C@@]5(C)[C@H](CC[C@@H]6[C@@H]5C[C@@H](O)[C@]5(C)[C@@H](C7=CC(=O)OC7)CC[C@]65O)C4)O[C@@H]3C)O[C@@H]2C)O[C@H](C)[C@H]1O[C@@H]1O[C@H](CO)[C@@H](O)[C@H](O)[C@H]1O` [Lanatoside C], the growth was found to be 1.12. For the compound `NC(=O)C[S+]([O-])C(c1ccccc1)c1ccccc1` (configuration not stated) [Modafinil], the growth was 0.795. Consider `CCn1cc(C(=O)O)c(=O)c2cc3c(cc21)OCO3` [Oxolinic acid], for which the growth amounted to 0.896. Regarding `c1ccc2c(c1)cc1ccc3cccc4ccc2c1c34` [Benzo[a]pyrene], the growth came out at 1.01. In the case of `CCNC(=O)NC(=O)/C(C#N)=N/OC`, the growth was found to be 1.05. Turning to `CNC(=O)Oc1ccc2c(c1)[C@]1(C)CCN(C)[C@@H]1N2C` [Eserine hemisulfate salt], the growth is 1.05.
